# PubChem BioAssay (EPA / NIEHS)
# Active and inactive are the calls of the source. The calls were made as follows: active = hit-call score of the fitted dose curve at least 0.9, where 1 is the maximum; inactive = score below 0.9.
# Assays:
# [1] = read-out: Cytochrome P450 (CYP1A1), CYP1A1 (gene 1543); test: LTEA_HepaRG_CYP1A1: Life Technologies and Expression Analysis (LTEA) Assay for Cytochrome P450 (CYP1A1) using HepaRG (AID 2283454); conditions: mRNA level, 48 h; actives raise or lower the signal
# Procedure, shortened: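 Differentiated human HepaRG cells, after 48 h plating, exposed in duplicate for 48 h in serum-free induction medium to 8 half-log concentrations up to 100 uM in 0.5% DMSO. CYP1A1 mRNA by qRT-PCR, normalized to ACTB/GAPDH/POLR2A; bidirectional fit versus DMSO.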
# [2] = read-out: CFLAR gene, CFLAR (gene 8837); test: LTEA_HepaRG_CFLAR: Life Technologies and Expression Analysis (LTEA) Assay for CFLAR gene using HepaRG (AID 2283455); conditions: mRNA level, 48 h; actives raise or lower the signal
# Procedure, shortened: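 Transcript level by qRT-PCR (normalized to ACTB, GAPDH and POLR2A) after 48 h chemical exposure of HepaRG cells, top concentration 100 uM with half-log steps, 0.5% DMSO vehicle, duplicates; fitted bidirectionally against DMSO baseline.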
# [3] = read-out: Forkhead box O1 (FOXO1), FOXO1 (gene 2308); test: LTEA_HepaRG_FOXO1: Life Technologies and Expression Analysis (LTEA) Assay for Forkhead box O1 (FOXO1) using HepaRG (AID 2283456); conditions: mRNA level, 48 h; actives raise or lower the signal
# Procedure, shortened: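 FOXO1 transcript quantified by qRT-PCR after 48 h chemical exposure (top 100 uM, half-log steps, 0.5% DMSO) of HepaRG cells, housekeeping-normalized (ACTB/GAPDH/POLR2A). Changes fitted in both directions relative to vehicle.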
# [4] = read-out: growth arrest and DNA damage 45 (GADD45A), GADD45A (gene 1647); test: LTEA_HepaRG_GADD45A: Life Technologies and Expression Analysis (LTEA) Assay for growth arrest and DNA damage 45 (GADD45A) using HepaRG (AID 2283458); conditions: mRNA level, 48 h; actives raise or lower the signal
# Procedure, shortened: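 HepaRG, 48 h exposure, 8 conc. (top 100 uM, half-log steps), 0.5% DMSO vehicle, duplicates. Read-out: qRT-PCR mRNA level, housekeeping-normalized (ACTB/GAPDH/POLR2A). Curves fit bidirectionally vs DMSO baseline.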
# [5] = read-out: Forkhead box O3 (FOXO3), FOXO3 (gene 2309); test: LTEA_HepaRG_FOXO3: Life Technologies and Expression Analysis (LTEA) Assay for Forkhead box O3 (FOXO3) using HepaRG (AID 2283459); conditions: mRNA level, 48 h; actives raise or lower the signal
# Procedure, shortened: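 FOXO3 transcript measured by qRT-PCR (normalized to ACTB, GAPDH, POLR2A) after 48 h exposure of HepaRG cells in serum-free induction medium. Duplicates, eight half-log concentrations up to 100 uM, 0.5% DMSO; gain or loss fitted against DMSO.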
# [6] = read-out: ABC Transporter (ABCB1), ABCB1 (gene 5243); test: LTEA_HepaRG_ABCB1: Life Technologies and Expression Analysis (LTEA) Assay for ABC Transporter (ABCB1) using HepaRG (AID 2283460); conditions: mRNA level, 48 h; actives raise or lower the signal
# Procedure, shortened: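 ABCB1 transcript level measured by TaqMan qRT-PCR against three housekeeping genes after 48 h chemical exposure of differentiated HepaRG cells. Top concentration 100 uM, half-log steps, eight points, 0.5% DMSO vehicle; bidirectional fit relative to DMSO.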
# [7] = read-out: growth arrest and DNA damage 45 (GADD45B), GADD45B (gene 4616); test: LTEA_HepaRG_GADD45B: Life Technologies and Expression Analysis (LTEA) Assay for growth arrest and DNA damage 45 (GADD45B) using HepaRG (AID 2283461); conditions: mRNA level, 48 h; actives raise or lower the signal
# Procedure, shortened: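 Differentiated human HepaRG cells in serum-free induction medium exposed 48 h in duplicate to eight concentrations, top 100 uM, half-log steps, 0.5% DMSO. GADD45B mRNA by TaqMan qRT-PCR, normalized to ACTB, GAPDH, POLR2A; bidirectional fit versus DMSO.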
# [8] = read-out: ABC Transporter (ABCC3), ABCC3 (gene 8714); test: LTEA_HepaRG_ABCC3: Life Technologies and Expression Analysis (LTEA) Assay for ABC Transporter (ABCC3) using HepaRG (AID 2283462); conditions: mRNA level, 48 h; actives raise or lower the signal
# Procedure, shortened: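 Differentiated human HepaRG cells exposed 48 h in serum-free induction medium, 0.5% DMSO vehicle, 8-point half-log series to 100 uM in duplicate. ABCC3 mRNA by qRT-PCR, normalised to ACTB, GAPDH, POLR2A; bidirectional fit vs DMSO.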
# [9] = CEETOX_H295R_TESTO: CeeTox H295R High-throughput Steroidogenesis Assay for Testosterone (TESTO) (AID 2283457); conditions: actives raise or lower the signal;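 as to AC50: cells exposed to chemicals for 48 h before medium collection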
# Procedure, shortened: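 H295R adrenal cells, passage ≤10, exposed to chemicals for 48 h. Testosterone in medium measured by MTBE extraction and HPLC-MS/MS against a 7-point standard curve. Bidirectional fit versus DMSO; MTT viability checked in the same wells.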
compound,measurement,setting,value
CC(C)[C@H](C(=O)O[C@H](C#N)c1cccc(Oc2ccccc2)c1)c1ccc(Cl)cc1,AC50,[1],34.8 µM (active)
same,outcome,[2],inactive
same,outcome,[3],inactive
same,outcome,[4],inactive
same,outcome,[5],inactive
same,AC50,[6],23.2 µM (active)
same,outcome,[7],inactive
same,outcome,[8],inactive
CC(C)N(C(=O)SCC(Cl)=C(Cl)Cl)C(C)C,AC50,[1],67.5 µM (active)
same,outcome,[2],inactive
same,outcome,[3],inactive
same,outcome,[4],inactive
same,outcome,[5],inactive
same,outcome,[6],inactive
same,outcome,[7],inactive
same,outcome,[8],inactive
COP(=O)(NC(C)=O)SC (stereo unspecified),outcome,[1],inactive
same,outcome,[2],inactive
same,outcome,[3],inactive
same,outcome,[4],inactive
same,outcome,[5],inactive
same,outcome,[6],inactive
same,outcome,[7],inactive
same,outcome,[8],inactive
C[N+]1(C)CCCCC1,AC50,[1],50 µM (active)
same,outcome,[2],inactive
same,outcome,[3],inactive
same,outcome,[4],inactive
same,outcome,[5],inactive
same,outcome,[6],inactive
same,outcome,[7],inactive
same,outcome,[8],inactive
CN(C)NC(=O)CCC(=O)O,outcome,[1],inactive
same,outcome,[2],inactive
same,outcome,[3],inactive
same,outcome,[4],inactive
same,outcome,[5],inactive
same,outcome,[6],inactive
same,outcome,[7],inactive
same,outcome,[8],inactive
O=C(O)c1cc(Oc2ccc(C(F)(F)F)cc2Cl)ccc1[N+](=O)[O-],AC50,[1],50 µM (active)
same,outcome,[2],inactive
same,outcome,[3],inactive
same,outcome,[5],inactive
same,AC50,[6],50 µM (active)
same,outcome,[8],inactive
CCc1cnc(C2=NC(C)(C(C)C)C(=O)N2)c(C(=O)O)c1 (stereo unspecified),outcome,[1],inactive
same,outcome,[2],inactive
same,outcome,[3],inactive
same,outcome,[4],inactive
same,outcome,[5],inactive
same,outcome,[6],inactive
same,outcome,[7],inactive
same,outcome,[8],inactive
Cc1cc(C2CC2)nc(Nc2ccccc2)n1,AC50,[1],0.52 µM (active)
same,outcome,[2],inactive
same,outcome,[3],inactive
same,outcome,[4],inactive
same,outcome,[5],inactive
same,outcome,[6],inactive
same,outcome,[7],inactive
same,outcome,[8],inactive
Nc1nc(N)nc(NC2CC2)n1,AC50,[1],50 µM (active)
same,outcome,[2],inactive
same,outcome,[3],inactive
same,outcome,[4],inactive
same,outcome,[5],inactive
same,outcome,[6],inactive
same,outcome,[7],inactive
same,outcome,[8],inactive
CC(COc1ccc(Oc2ccccc2)cc1)Oc1ccccn1 (stereo unspecified),AC50,[1],77.4 µM (active)
same,outcome,[2],inactive
same,outcome,[3],inactive
same,outcome,[9],inactive
same,outcome,[4],inactive
same,outcome,[5],inactive
same,outcome,[6],inactive
same,outcome,[7],inactive
same,outcome,[8],inactive
CN(C)C(=O)Nc1cccc(C(F)(F)F)c1,AC50,[1],24.7 µM (active)
same,outcome,[2],inactive
same,outcome,[3],inactive
same,AC50,[4],79.2 µM (active)
same,outcome,[5],inactive
same,outcome,[6],inactive
same,outcome,[7],inactive
same,outcome,[8],inactive
CNC(=O)ON=C(C)SC,outcome,[1],inactive
same,outcome,[2],inactive
same,outcome,[3],inactive
same,outcome,[4],inactive
same,outcome,[5],inactive
same,outcome,[6],inactive
same,outcome,[7],inactive
same,outcome,[8],inactive
CCOP(=S)(OCC)Oc1ccc2c(C)c(Cl)c(=O)oc2c1,AC50,[1],6.37 µM (active)
same,outcome,[2],inactive
same,outcome,[3],inactive
same,outcome,[4],inactive
same,outcome,[5],inactive
same,AC50,[6],12.9 µM (active)
same,outcome,[7],inactive
same,outcome,[8],inactive
O=c1ccc(=O)[nH][nH]1,outcome,[1],inactive
same,outcome,[2],inactive
same,outcome,[3],inactive
same,outcome,[4],inactive
same,outcome,[5],inactive
same,outcome,[6],inactive
same,outcome,[7],inactive
same,outcome,[8],inactive
O=[N+]([O-])c1cc(C(F)(F)F)c(Cl)c([N+](=O)[O-])c1Nc1ncc(C(F)(F)F)cc1Cl,AC50,[1],9.68 µM (active)
same,AC50,[2],40.9 µM (active)
same,outcome,[3],inactive
same,AC50,[4],33.6 µM (active)
same,AC50,[5],35.6 µM (active)
same,outcome,[6],inactive
same,outcome,[7],inactive
same,AC50,[8],13.2 µM (active)
CC[C@H](C)[C@H]1O[C@]2(C=C[C@@H]1C)C[C@@H]1C[C@@H](C/C=C(\C)[C@@H](O[C@H]3C[C@H](OC)[C@@H](O[C@H]4C[C@H](OC)[C@@H](NC)[C@H](C)O4)[C@H](C)O3)[C@@H](C)/C=C/C=C3\CO[C@@H]4[C@H](O)C(C)=C[C@@H](C(=O)O1)[C@]34O)O2,AC50,[1],13.4 µM (active)
same,AC50,[2],16.9 µM (active)
same,AC50,[3],27.9 µM (active)
same,outcome,[4],inactive
same,outcome,[5],inactive
same,AC50,[6],23 µM (active)
same,AC50,[7],50 µM (active)
same,AC50,[8],31.6 µM (active)
CCCCOC(=O)c1ccccc1C(=O)O,AC50,[1],36.1 µM (active)
same,outcome,[2],inactive
same,outcome,[3],inactive
same,outcome,[4],inactive
same,outcome,[5],inactive
same,outcome,[6],inactive
same,outcome,[7],inactive
CCC(=O)Nc1ccc(Cl)c(Cl)c1,AC50,[1],32.1 µM (active)
same,outcome,[2],inactive
same,outcome,[3],inactive
same,AC50,[9],2.93 µM (active)
same,outcome,[4],inactive
same,outcome,[5],inactive
same,outcome,[6],inactive
same,outcome,[7],inactive
same,outcome,[8],inactive
CNC(=O)Oc1cccc2c1OC(C)(C)O2,outcome,[1],inactive
same,outcome,[2],inactive
same,outcome,[3],inactive
same,outcome,[4],inactive
same,outcome,[5],inactive
same,outcome,[6],inactive
same,outcome,[7],inactive
same,outcome,[8],inactive
